By residual activity is commonly meant the signal under treatment as a percentage of the control signal.

Each structure is given as a SMILES string.

Experiment [1] has as its target T1, Serine/threonine-protein kinase Sgk2 (Homo sapiens) (UniProt Q9HBY8).
T1 sequence (whole entry): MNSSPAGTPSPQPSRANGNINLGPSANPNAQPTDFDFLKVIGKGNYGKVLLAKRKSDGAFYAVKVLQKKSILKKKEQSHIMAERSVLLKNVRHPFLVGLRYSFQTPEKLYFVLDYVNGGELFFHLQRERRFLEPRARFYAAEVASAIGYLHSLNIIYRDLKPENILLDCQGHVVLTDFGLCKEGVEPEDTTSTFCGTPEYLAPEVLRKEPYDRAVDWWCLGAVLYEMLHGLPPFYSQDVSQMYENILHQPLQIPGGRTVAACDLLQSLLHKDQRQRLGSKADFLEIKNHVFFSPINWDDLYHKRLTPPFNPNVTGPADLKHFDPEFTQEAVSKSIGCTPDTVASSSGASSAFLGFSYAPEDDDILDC
The following applies: at 1 µM.

Experiment [2] deals with T1, Serine/threonine-protein kinase Sgk2 (Homo sapiens). The following applies: at 10 µM.
Experiment [3] concerns the target T2, Serine/threonine-protein kinase Sgk3 (Homo sapiens) (UniProt Q96BR1).
T2 sequence (whole entry): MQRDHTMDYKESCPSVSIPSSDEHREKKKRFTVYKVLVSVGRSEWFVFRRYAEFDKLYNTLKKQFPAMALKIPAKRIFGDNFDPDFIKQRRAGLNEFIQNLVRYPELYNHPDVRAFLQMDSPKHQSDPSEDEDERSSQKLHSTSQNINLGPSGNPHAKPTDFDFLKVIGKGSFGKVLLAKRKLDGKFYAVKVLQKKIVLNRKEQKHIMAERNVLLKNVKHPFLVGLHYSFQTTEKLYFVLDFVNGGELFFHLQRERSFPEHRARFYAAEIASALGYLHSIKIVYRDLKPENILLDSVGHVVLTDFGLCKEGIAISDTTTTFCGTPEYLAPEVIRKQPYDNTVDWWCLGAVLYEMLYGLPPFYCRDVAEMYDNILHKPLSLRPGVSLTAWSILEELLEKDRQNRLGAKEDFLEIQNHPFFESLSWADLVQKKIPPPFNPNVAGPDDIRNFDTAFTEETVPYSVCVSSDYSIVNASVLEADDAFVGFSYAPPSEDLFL
Conditions: at 1 µM.

Experiment [4] addresses T2, Serine/threonine-protein kinase Sgk3 (Homo sapiens). The following applies: at 10 µM.
The target in experiment [5] is Serine/threonine-protein kinase SIK1 (Homo sapiens) (UniProt P57059). Conditions: at 1 µM.
Chain of Serine/threonine-protein kinase SIK1 (Homo sapiens) (P57059 whole entry): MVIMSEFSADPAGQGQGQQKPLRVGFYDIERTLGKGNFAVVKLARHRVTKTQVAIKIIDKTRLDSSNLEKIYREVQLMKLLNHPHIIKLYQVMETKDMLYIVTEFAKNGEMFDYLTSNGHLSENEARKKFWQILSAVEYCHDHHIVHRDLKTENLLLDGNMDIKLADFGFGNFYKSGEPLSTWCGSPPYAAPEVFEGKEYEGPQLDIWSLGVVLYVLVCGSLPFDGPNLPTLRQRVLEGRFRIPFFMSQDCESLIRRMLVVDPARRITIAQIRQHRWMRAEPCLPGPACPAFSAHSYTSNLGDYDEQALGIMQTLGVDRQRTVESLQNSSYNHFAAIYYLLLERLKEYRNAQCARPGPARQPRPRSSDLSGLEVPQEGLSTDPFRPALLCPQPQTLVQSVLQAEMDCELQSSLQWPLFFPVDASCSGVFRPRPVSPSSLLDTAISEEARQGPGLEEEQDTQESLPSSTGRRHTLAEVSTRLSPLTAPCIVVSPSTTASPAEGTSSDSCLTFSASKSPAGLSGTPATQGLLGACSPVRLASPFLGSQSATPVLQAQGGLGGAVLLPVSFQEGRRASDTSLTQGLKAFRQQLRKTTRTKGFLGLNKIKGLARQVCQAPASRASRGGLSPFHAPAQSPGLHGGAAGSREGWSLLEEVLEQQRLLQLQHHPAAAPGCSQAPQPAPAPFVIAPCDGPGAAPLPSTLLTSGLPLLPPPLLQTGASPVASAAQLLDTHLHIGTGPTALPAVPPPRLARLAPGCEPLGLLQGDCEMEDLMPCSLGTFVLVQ
Experiment [6] shares this target. Conditions: at 10 µM.
The target of experiment [7] is SRSF protein kinase 1 (Homo sapiens) (UniProt Q96SB4). Conditions: at 1 µM.
Chain of SRSF protein kinase 1 (Homo sapiens) (Q96SB4 whole entry): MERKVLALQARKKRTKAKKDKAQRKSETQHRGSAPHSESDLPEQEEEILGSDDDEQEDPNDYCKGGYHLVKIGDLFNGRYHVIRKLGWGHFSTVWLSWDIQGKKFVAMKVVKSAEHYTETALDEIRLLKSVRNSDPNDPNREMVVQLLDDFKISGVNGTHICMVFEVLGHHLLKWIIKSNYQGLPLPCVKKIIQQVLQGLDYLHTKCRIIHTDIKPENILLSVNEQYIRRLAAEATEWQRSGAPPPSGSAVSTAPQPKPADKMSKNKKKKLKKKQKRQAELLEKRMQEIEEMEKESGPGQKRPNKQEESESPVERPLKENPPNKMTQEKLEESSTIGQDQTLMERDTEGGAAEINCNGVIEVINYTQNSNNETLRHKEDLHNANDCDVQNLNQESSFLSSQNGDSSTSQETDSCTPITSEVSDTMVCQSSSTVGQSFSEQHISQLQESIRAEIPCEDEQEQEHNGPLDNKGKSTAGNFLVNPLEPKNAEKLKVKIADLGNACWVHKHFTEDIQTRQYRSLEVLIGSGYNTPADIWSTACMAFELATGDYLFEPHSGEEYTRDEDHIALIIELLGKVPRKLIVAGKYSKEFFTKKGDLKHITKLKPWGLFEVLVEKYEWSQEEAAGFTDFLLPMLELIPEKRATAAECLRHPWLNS
For experiment [8] the target is unchanged. Conditions: at 10 µM.
In experiment [9] the target is SRSF protein kinase 2 (Homo sapiens) (UniProt P78362). Conditions: at 1 µM.
Chain of SRSF protein kinase 2 (Homo sapiens) (P78362 whole entry, looked up): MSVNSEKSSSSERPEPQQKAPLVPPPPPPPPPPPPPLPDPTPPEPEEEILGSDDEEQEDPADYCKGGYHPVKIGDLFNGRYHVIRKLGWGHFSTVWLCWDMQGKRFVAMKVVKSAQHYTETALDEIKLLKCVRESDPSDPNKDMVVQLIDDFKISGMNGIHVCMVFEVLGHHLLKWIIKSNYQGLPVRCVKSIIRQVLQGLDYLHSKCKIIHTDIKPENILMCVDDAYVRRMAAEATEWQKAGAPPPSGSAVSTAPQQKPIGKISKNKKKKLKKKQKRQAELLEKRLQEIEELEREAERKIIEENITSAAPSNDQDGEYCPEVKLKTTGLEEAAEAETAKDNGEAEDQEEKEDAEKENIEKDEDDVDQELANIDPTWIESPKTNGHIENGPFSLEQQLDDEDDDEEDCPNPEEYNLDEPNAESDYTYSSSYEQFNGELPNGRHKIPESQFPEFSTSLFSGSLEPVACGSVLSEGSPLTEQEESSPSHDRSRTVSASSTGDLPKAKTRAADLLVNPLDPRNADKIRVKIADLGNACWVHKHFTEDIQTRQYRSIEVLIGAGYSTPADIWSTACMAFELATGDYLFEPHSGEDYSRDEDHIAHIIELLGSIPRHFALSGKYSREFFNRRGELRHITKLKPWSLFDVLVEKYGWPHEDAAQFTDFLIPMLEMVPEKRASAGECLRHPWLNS
For experiment [10] the target is unchanged. The following applies: at 10 µM.

On to `O=[N+]([O-])/C=C/c1ccc2c(c1)OCO2`, for which the residual activity turned out to be 89% in experiment [1]; 66% in experiment [2]; 110% in [3]; 87% in experiment [4]; 100% in experiment [5]; 112% in [6]. Moreover, the residual activity is 111% in experiment [7], 99% in [8], 97% in [9] and 98% in [10].

Take `Ic1cccc(CSc2nnc(-c3ccncc3)o2)c1`: the residual activity in [3] came out at 91%.

Turning to `NC(=O)c1ccc2[nH]c(-c3ccc(Oc4ccc(Cl)cc4)cc3)nc2c1`, the residual activity in [3] stood at 107%.

Take `CC(C)(C)n1nc(Cc2cccc3ccccc23)c2c(N)ncnc21`: in experiment [3], the residual activity turned out to be 106%.

On to `O=C1NC(=O)c2c1c1c3ccccc3[nH]c1n1cncc21`, for which the residual activity in experiment [3] amounted to 87%.

In the case of `O=C(c1ccccc1)c1ccc(N2CCOCC2)cc1O`, in experiment [3], the residual activity was found to be 97%.

On to `CCCC(=O)Oc1ccc2[nH]c(C(=O)c3cc4ccccc4[nH]3)cc2c1`, for which, in [3], the residual activity turned out to be 94%.

In the case of `CCn1cnc2c(Nc3cccc(Cl)c3)nc(N[C@@H]3CCCC[C@@H]3N)nc21`, the residual activity stood at 97% in experiment [1]; 65% in [2]; 59% in [4]; 20% in [5]; 0% in experiment [6]; 39% in experiment [8]. Besides, the residual activity came to 69% in [9] and 32% in experiment [10].

For `Cc1nc(-c2ccccc2)c(-c2ccncc2)o1`, the residual activity in experiment [3] came out at 108%.

For the molecule `O=c1c2ccccc2[nH]c(=S)n1CCN1CCC(=C(c2ccc(F)cc2)c2ccc(F)cc2)CC1`, the residual activity in experiment [3] amounted to 118%.

Turning to `COc1ccc(OC)c2c(=S)c3ccccc3[nH]c12`, the residual activity in [3] was found to be 112%.

For the molecule `O=C(c1cc2cc(O)ccc2[nH]1)c1cc2cc(O)ccc2[nH]1`, in [3], the residual activity is 81%.

With `O=C1Nc2ccc3ncsc3c2/C1=C/c1c[nH]cn1`, the residual activity amounted to 12% in [1]; 5% in [2]; 73% in [3]; 21% in experiment [4]; 49% in [5]; 43% in [6]. Further, the residual activity was determined as 102% in [7], 101% in experiment [8] and 104% in [9].

In the case of `COc1cc2ncnc(N3CCN(C(=O)Nc4ccc(Oc5ccccc5)cc4)CC3)c2cc1OC`, the residual activity in experiment [3] was 104%.

Turning to `O=C1NC(=O)c2c1c1c3ccccc3n3c1c1c2c2ccccc2n1C1CCC3O1`, the residual activity in [1] is 77%; in experiment [2], 61%; in experiment [3], 98%; in [4], 80%; in [5], 123%; in experiment [6] it was 74%. Also, the residual activity in experiment [7] was 92%; in experiment [8] it was 83%.

For `COc1ccc2c(c[n+](C)c3c4cc5c(cc4ccc23)OCO5)c1OC`, the residual activity in [1] came out at 130%; in experiment [2], 65%; in experiment [4], 79%; in experiment [5], 92%; in experiment [8] it was 98%; in experiment [9] it was 96%. For the same molecule, the residual activity in experiment [10] was 96%.

In the case of `COC(=O)[C@@]1(O)C[C@H]2O[C@]1(C)n1c3ccccc3c3c4c(c5c6ccccc6n2c5c31)C(=O)NC4`, the residual activity in [1] stood at 7%; in experiment [2], 1%; in experiment [3], 47%; in experiment [4], 13%; in experiment [5], 0%; in experiment [6] it was 0%. The residual activity in experiment [7] came to 67%; in experiment [8], 14%; in experiment [9], 97%; in [10] it was 52%.

Regarding `O=C1NC(=O)/C(=C/c2ccc3c(c2)OC(F)(F)O3)S1`, the residual activity in [3] turned out to be 109%.

With `Nc1n[nH]c2nnc(-c3c(-c4ccccc4)nn4ccccc34)cc12`, the residual activity in experiment [3] stood at 106%.

On to `COc1cc2ncnc(Nc3ccc(OCc4ccccc4)cc3)c2cc1OC`, for which the residual activity in [1] amounted to 89%; in experiment [2] it was 96%; in experiment [3] it was 115%; in experiment [4], 108%; in [5], 82%; in [6] it was 103%. Further, the residual activity was found to be 102% in experiment [7], 116% in [8], 108% in experiment [9] and 104% in experiment [10].

On to `O=C(Nc1nc2ccccc2n1CCN1CCOCC1)c1cccc([N+](=O)[O-])c1`, for which the residual activity in experiment [3] is 108%.

As to `CN(C)c1ccc(/C=C2\C(=O)Nc3ccccc32)cc1`, in experiment [3], the residual activity worked out at 106%.

As for `CCN1/C(=C/C(C)=O)Sc2ccc(OC)cc21`, the residual activity in experiment [3] came to 100%.

Turning to `C[S+]([O-])c1ccc(-c2nc(-c3ccc(F)cc3)c(-c3ccncc3)[nH]2)cc1` (configuration not stated), the residual activity in experiment [1] worked out at 114%; in experiment [2] it was 81%; in [3], 120%; in [4] it was 101%; in experiment [5], 132%; in experiment [6], 93%. Further, the residual activity in experiment [7] came out at 112%; in experiment [8], 109%; in [9] it was 112%.

(Values after ChEMBL document CHEMBL2218924, “A broad activity screen in support of a chemogenomic map for kinase signalling research and drug discovery” (Biochem J, 2013).)
